D2 ag-1 – D2 dopamine receptor (human) agonism. HEK293 T-REx D2 cells, calcium flux agonist mode. 340,000 tested, 0.53% active. AID 485358. activation, % at 2 µM. P14416;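 active means activation over 3 SD above normal in the single-dose calcium agonist read, cut at about 30% in these data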
Target sequence (P14416 whole entry, looked up): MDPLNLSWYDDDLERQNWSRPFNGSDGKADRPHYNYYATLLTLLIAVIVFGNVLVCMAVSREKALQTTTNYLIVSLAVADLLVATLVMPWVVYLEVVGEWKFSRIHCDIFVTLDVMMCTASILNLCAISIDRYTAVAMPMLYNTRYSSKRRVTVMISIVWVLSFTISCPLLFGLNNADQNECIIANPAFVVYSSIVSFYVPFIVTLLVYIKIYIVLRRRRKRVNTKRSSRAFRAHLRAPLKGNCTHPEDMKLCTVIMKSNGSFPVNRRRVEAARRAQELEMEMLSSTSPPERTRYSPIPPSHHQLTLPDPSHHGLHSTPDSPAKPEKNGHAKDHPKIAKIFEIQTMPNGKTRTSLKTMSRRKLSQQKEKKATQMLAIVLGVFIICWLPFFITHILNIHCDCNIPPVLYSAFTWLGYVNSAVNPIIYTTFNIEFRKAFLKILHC
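Tetracycline-induced HEK293 T-REx cells with force-coupled D2 receptor, plated overnight at 30 C, loaded with no-wash calcium dye. After a 10 s baseline, compound was pin-added and calcium flux read kinetically for 180 s; calcium rises flagged agonists.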
D2 PAM-1 – positively modulates the human D2 dopamine receptor allosterically | AID 485347 | HEK293 T-REx D2, calcium flux, EC20 dopamine potentiation | P14416 | 340,000 tested, 0.34% active | potentiation, % at 10 µM;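 active means potentiation over 3 SD above the plate norm, cut at about 30% in these data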
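Calcium flux readout, no-wash dye, 1 read/s. Inducible HEK293 Trex D2 line, overnight 30 C. Compound alone 180 s (agonist flags), then EC20 dopamine, another 180 s to score potentiation.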
D2 PAM-2 – human D2 receptor positive allosteric modulation | 360,000 tested, 0.23% active | P14416 | potentiation, % (no concentration beside the values) | DiscoveRx D2 beta-arrestin cells, luminescence, 90 min; 100% = 57 uM dopamine signal; in the data active means potentiation above about 50%; inconclusive means mostly about 30% to 49%
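PathHunter beta-arrestin assay in DiscoveRx D2 cells. Compounds were added with an EC20 of dopamine (50 nM final) for 90 min at 37 deg C. Luminescence was read 1 h after detection reagent, with 57 uM dopamine as the EC100 control.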
D2 ag-2 – activates the human D2 dopamine receptor; P14416; DiscoveRx PathHunter D2 beta-arrestin, luminescence, 90 min; 100% = 57 uM dopamine signal; activation, % (test concentration not listed); 360,000 tested, 0.084% active; in the data active means activation above about 40%; inconclusive means between about 15% and that limit
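DiscoveRx PathHunter D2 beta-arrestin cells (2,100/well) attached overnight, then compound-stimulated 90 min at 37 C in HBSS/10 mM HEPES/0.1% Tween-20 buffer; beta-galactosidase complementation read by luminescence after 1 h at ambient temperature. Dopamine 57 uM final (EC100) as control.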
D2 antagonist – D2 dopamine receptor (human) antagonism; P14416; HEK293 TREx D2 cells, calcium flux, dopamine EC80; inhibition, % at 10 µM; 340,000 tested, 2% active; in the data active means inhibition above about 30%; inactive means below that, where a call was filed
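Compounds are added to dye-loaded, induced HEK293 T-REx cells coupled to calcium release via D2; after a 3 min kinetic read an EC80 dopamine stimulus is given and fluorescence is recorded for 3 more min.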
Each line names hits and unclear results; the compound was inactive in the other large screens. Sampled rows, rich in hits. Any-hit rate of the full collection: about 2.4%.

Cc1ccc(N=C(NOC(=O)c2ccccc2)c2nonc2N)c(C)c1	D2 PAM-2 95
COc1ccc(C)cc1S(=O)(=O)NCCC1=CCCCC1	none
CCN(CC(=O)NCc1ccc(F)cc1)C(=O)/C=C/c1ccc(OC)c(S(=O)(=O)NC(C)C)c1	D2 antagonist 33
COC(=O)CN(c1ccc(F)cc1)S(=O)(=O)c1ccccc1	D2 antagonist 47 (no result: D2 PAM-1)
O=C(CCC(=O)N1CCc2ccccc21)Nc1ccccc1	D2 antagonist 36
Cc1cc(NC2CCCCC2)nc2ccccc12	D2 antagonist 44
O=C(Cn1cnc2c(nnn2-c2ccccc2)c1=O)NCCc1ccccc1	D2 PAM-1 56
CC(C)=C1C2C=CC1C1C(=O)N(c3ccc4c(c3)OCO4)C(=O)C21 (configuration not stated)	none
CCOC(=O)c1cnc2c(OC)cccc2c1N1CC(C)CC(C)C1 (configuration not stated)	none
COc1ccc(C/C(N)=N/OC(=O)c2cccc([N+](=O)[O-])c2)cc1	D2 PAM-2 51
CCOc1ccccc1NC(=O)COC(=O)c1ccccc1SCC(=O)N1CCCC1	none
CCC1CCCCN1C(=O)CSc1nc2c([nH]c3ccccc32)c(=O)n1-c1ccc(OC)cc1 (configuration not stated)	none (no result: D2 PAM-2, D2 ag-2, D2 antagonist)
O=C(O)c1nc(-c2ccccc2)n(-c2cccc(C(F)(F)F)c2)n1	D2 PAM-1 44
COc1ccc(F)cc1-c1cc(C(=O)N2CCc3ccccc3C2)[nH]n1	none (no result: D2 ag-1, D2 PAM-1, D2 antagonist)
CCOC(=O)N1CCN(S(=O)(=O)c2ccc3c(c2)NC(=O)CO3)CC1	none (no result: D2 ag-1, D2 PAM-1, D2 antagonist)
O=C(CN1CCc2ccccc2C1)Nc1ccccc1C(F)(F)F	D2 ag-1 34
N#Cc1c(Sc2ncc(C(F)(F)F)cc2Cl)nsc1C/C=N\OCc1c(F)cccc1Cl	D2 PAM-2 58
COc1ccc(C2CC(O)(c3ccccc3)Oc3c(C)ccc(C)c32)cc1 (configuration not stated)	none
O=C(CCNC(=O)c1ccc([N+](=O)[O-])cc1)NC1CCCc2ccccc21 (configuration not stated)	D2 antagonist 32
O=C(CCN1CCCCCC1)c1ccccc1	none
CCc1ccc(CN2CCCC(CNC(=O)c3cc(OC)cc(OC)c3)C2)cc1 (configuration not stated)	none
O=S1(=O)CC(N2CCN(c3ncccn3)CC2)CN1Cc1ccc(F)cc1 (configuration not stated)	none (no result: D2 ag-1, D2 PAM-1, D2 antagonist)
O=C(CCc1ccccc1)NNC(=O)Nc1ccccc1	D2 antagonist 44
COC(=O)c1cc2occc2n1Cc1cccc(C)c1	none
CC(=O)c1cccc(NC(=O)c2ccc(NC(=O)CC3SC(N4CCCCC4)=NC3=O)cc2)c1 (configuration not stated)	none
COc1ccc(O)c(C(=O)c2cc(C(=O)NCCc3ccccc3)c(=O)n(CCc3ccccc3)c2)c1	D2 PAM-2 69
Cn1c(=O)c2c(nc(N/N=C/c3ccco3)n2C)n(C)c1=O	D2 antagonist 52
Nc1cc(Cl)nnc1Cl	D2 antagonist 36
Cc1ccc(F)cc1NC(=O)c1ccc(OCC2CCCO2)cc1 (configuration not stated)	none (no result: D2 ag-1, D2 PAM-1, D2 antagonist)
O=C(CC1S/C(=N/N=C/c2cccs2)NC1=O)Nc1ccc(Cl)cc1 (configuration not stated)	D2 antagonist 44
Cc1cc(C(=O)NCc2ccc(S(N)(=O)=O)cc2)c(C)o1	D2 antagonist 30
COc1ccc(C(=O)NCCn2cc(SCC(=O)NCc3ccco3)c3ccccc32)cc1	none
CN1CCN(c2nc(C#N)cc(-c3ccccc3)n2)CC1	none
COc1ccc(CN2CCC(CO)(Cc3ccccc3)CC2)cc1Cn1cccn1	D2 antagonist 37.0
Cc1cc(OCC(=O)N(Cc2ccc(N(C)C)cc2)C2CCS(=O)(=O)C2)cc(C)c1Cl (configuration not stated)	none (no result: D2 PAM-2, D2 ag-2, D2 antagonist)
CSCCC(NC(=O)c1ccccc1Cl)C(=O)NCC(c1cccs1)N(C)C (configuration not stated)	none
CC1CC(C)CN(C(=O)C(NS(=O)(=O)c2ccc3c(c2)oc(=O)n3C)C(C)C)C1 (configuration not stated)	none
CCO[C@H]1OC(C(=O)N2CCCCCCC2)=C[C@@H](c2csc3ccccc23)[C@@H]1CCCO	none
COc1ccc(-n2nc([N+](=O)[O-])c(=NCCc3ccc(C)cc3)n2O)cc1	D2 PAM-2 71, D2 ag-2 inconclusive
Cc1ccc(CN2CCSc3ccc(C(=O)NC4CCN(Cc5ccccc5)CC4)cc32)cc1	D2 antagonist 74 (no result: D2 PAM-1)
COc1ccc(CNC(=O)c2cnn(-c3ccc(C)cc3)c2C2CCN(C(=O)OC(C)(C)C)CC2)cc1	none (no result: D2 PAM-2, D2 ag-2, D2 antagonist)
CCN(CC)S(=O)(=O)c1ccc(Cl)c(C(=O)NC2CCN(Cc3ccccc3)CC2)c1	none
CCOc1ccccc1N1CCN(C(=O)c2cc3c(s2)CCC3)CC1	D2 antagonist 35
Cc1ccc(NC(=O)c2c(C)oc3ncn(C)c(=O)c23)cc1F	none (no result: D2 PAM-2, D2 ag-2, D2 antagonist)
Cn1c(-c2ccc(F)cc2)cnc1NCc1cc2c(cc1[N+](=O)[O-])OCO2	none
O=S(=O)(Cc1ccc(Cl)cc1)c1ccccc1-c1nnc(-c2ccccc2)o1	D2 antagonist 55
CCc1nn(CCCC(=O)N(C)Cc2ccccc2)c(=O)c2cc3occc3n12	none
CCN(CC)S(=O)(=O)c1ccc(N2CCOCC2)c(NC(=O)CCOc2ccccc2)c1	none
N#Cc1c(Nc2ccc(Cl)cc2)s[nH]c1=O	none
Cc1nn(Cc2c(Cl)cccc2Cl)c(C)c1NC(=O)Cn1nc([N+](=O)[O-])c(Cl)c1C	none
O=C(Oc1ccccc1F)c1ccc2c(=O)n3c(nc2c1)CCC3	D2 antagonist 32
O=C1CC(N2CCC(C(=O)N3CCCCC3)CC2)C(=O)N1 (configuration not stated)	D2 antagonist 37.9 (no result: D2 PAM-1)
COc1cccc(-c2cc(C(F)(F)F)n3ncc(C(=O)N4CCc5ccccc5C4)c3n2)c1	D2 antagonist 50
COC(=O)c1cccc(CSc2nc3ccccc3[nH]2)c1	none
CC(c1ccco1)N(C(=O)c1ccc(Cl)s1)c1ccccn1 (configuration not stated)	D2 ag-1 34
Cc1ccc(Cl)c(OCCN2CCCC(C)C2)c1 (configuration not stated)	D2 antagonist 53
S=c1[nH]nc(-c2ccco2)n1Cc1ccccc1	none
CC1CCC(=NNS(=O)(=O)c2ccc([N+](=O)[O-])cc2)CC1 (configuration not stated)	none (no result: D2 ag-1, D2 PAM-1, D2 antagonist)
COc1ccc(CN2C3CCCC2CC(NC(=O)Nc2ccccc2)C3)cc1 (configuration not stated)	D2 antagonist 80
Nc1ccc2c(c1)[nH]c(=O)c1ccccc12	none (no result: D2 ag-1, D2 PAM-1, D2 antagonist)
Cc1ccc(S(=O)(=O)N2CCN(C(=O)COC(=O)c3cc([N+](=O)[O-])ccc3NCCO)CC2)c(C)c1	none (no result: D2 ag-1, D2 PAM-1, D2 antagonist)
CC(C)CCNC(=O)COc1ccc2c(c1)C(=O)CC(C)(C)O2	none

High-throughput results: PubChem BioAssay, National Center for Advancing Translational Sciences (NCATS)
